This note sets out measurements from ChEMBL document CHEMBL3988442, “University of Dundee, Small-Polar-MMV Screening Library” (2021).

The whole screen tested about 48,000 compounds, of which about 13,000 (27%) showed an effect of 50% or more. This is one part of the list.

This assay concerns Wolbachia pipientis. In words: Anti-Wolbachia Cell-Based Screen. Details: scale not given: in the data most compounds retested in dose-response had high values. To be noted: 5 µM. Type of assay: functional.
For the compound `COc1cc2nc(NCc3cc(C)on3)nc(N)c2cc1OC`, the “Percent Effect” value is listed as -8.416%. Take `CN(C)c1nccc(CNS(=O)(=O)c2ccc(F)c(Cl)c2)n1`: the “Percent Effect” value is -4.41%. Next, `Cc1nc(CN2C(=O)CC[C@@H]3[C@H]2CCN3C(=O)c2ccccn2)cs1.O=C(O)C(F)(F)F`: -0.4991%; `CCC(C(=O)NCCc1nc(C)cc(C(F)(F)F)n1)n1cccn1` (centres undefined): 110%. In the case of `Br.Cc1ccc(OCCCSC2=NCCN2)cc1`, the “Percent Effect” value is given as 5.255%.

For `O=C(Cc1cccc(F)c1)N1CCc2ncnc(N3CCCC3)c2CC1`, the “Percent Effect” value is -1.475%. Then `CS(=O)(=O)Cc1nc(CNc2ccc(F)c(F)c2)cs1`, with 12.98%.

In the case of `Cc1cc(N2CCC(n3cc(CN4CCNCC4)nn3)CC2)ccn1`, the “Percent Effect” value worked out at -4.274%. Next, `Cc1ncsc1CCn1ccnc1-c1cc2n(n1)CCCNC2`: -9.491%. Then `O=C(Cn1cccnc1=O)NCC1Cc2ccccc2O1` (centres undefined), with -8.588%; and `COc1ncccc1CNC1CCc2c(ccc(=O)n2CC2CC2)C1.O=C(O)C(F)(F)F.O=C(O)C(F)(F)F` (centres undefined), with 98.83%; and `CNC(=O)Cc1csc(NC(=O)C2CSCCC(=O)N2)n1` (centres undefined), with 9.778%. Then `Cc1ccc(C(=O)N2C[C@@H]3COC[C@]3(COCc3cccnc3)C2)cn1`, with -15.81%. In the case of `O=C(CNC1CCc2ncnn2C1)NCCc1cccs1` (centres undefined), the “Percent Effect” value is 2.681%. Take `Cn1cc(CN2CCC3(C2)CN(Cc2ccsc2)C3)cn1.O=C(O)C(F)(F)F.O=C(O)C(F)(F)F`: the “Percent Effect” value is -10.11%.

Consider `CN(C)C(=O)CN1CCC2(CC1)CC(=O)c1c(ccc3ccccc13)O2`, for which the “Percent Effect” value is 104.8%.

Consider `O=S(=O)(Cc1ccccc1F)Cc1nnnn1C1CC1`, for which the “Percent Effect” value came to 106.9%. With `C/C=C(\C)CN1C[C@@H](NC(=O)c2ccc(O)c(Cl)c2)C[C@H]1C(=O)NCC`, the “Percent Effect” value is reported as -9.176%. Next, `CSc1ccc(NC(=O)Cc2cccc(O)c2)nc1`: -26.55%; `c1cnn(CC2CCCN2c2ncnc3sccc23)c1` (centres undefined): -19.57%; `O=C(c1cc(C2CC2)[nH]n1)N1CCN(Cc2ccsc2)CC1`: -9.211%.

For `CN(Cc1ccco1)C(=O)CN1C(=O)c2cc(Cl)c(Cl)cc2C1=O`, the “Percent Effect” value was 81.66%. Next, `Cc1cc(C)cc(N(C)S(=O)(=O)c2cc(C(=O)O)cs2)c1`: -4.793%. Then `Cc1cccnc1C(=O)N1CCCCC1c1[nH]ncc1S(C)(=O)=O` (centres undefined), with -7.963%; and `COc1ccccc1N1CCC(CNC(=O)N(C)Cc2ccco2)C1` (centres undefined), with 0.07203%. Consider `CC(C)CN1CCC2(C1)CN(S(=O)(=O)c1cn(C)cn1)C2.O=C(O)C(F)(F)F.O=C(O)C(F)(F)F`, for which the “Percent Effect” value is reported as 81.89%.

As for `CNc1cc(CNC(=O)c2ccncc2)nc(-c2ccncc2)n1`, the “Percent Effect” value is 109.4%. Then `COc1cc(C)c(NC(=O)NCCn2cccc2)cc1OC`, with 2.296%; and `O=C(c1cccc(S(=O)(=O)NCCCc2ccco2)c1)N1CCOCC1`, with 28.12%; and `O=C1[C@H]2CC[C@H](CN(Cc3ccccc3OC(F)F)C2)N1CC1CC1`, with -16.02%. Then `O=C(O)C(F)(F)F.O=C(c1ccncc1F)N1CC[C@@H]2OC(COCC3CC3)CC[C@@H]21` (some centres undefined), with 97.57%; and `CC(O)CN1CCC(CNCc2cccc(C(N)=O)c2)CC1` (centres undefined), with 1.784%.

Turning to `Fc1ccc(CN2CCCCC2Cn2cncn2)c2ncccc12` (centres undefined), the “Percent Effect” value was 6.637%. Then `Cc1cc(C)nc(C2(C)CCCN2CCO)n1` (centres undefined), with 123.6%; and `CC(=O)N1CCCC1c1nc(C)cc(-c2ccc(F)cc2)n1` (centres undefined), with 79.53%; and `COc1ccc(CN2CC(O)CN(C(=O)OCC(C)(C)C)CC2=O)cc1` (centres undefined), with 112.6%. In the case of `O=C(NCc1ccccn1)NCC(c1ccco1)N1CCCC1` (centres undefined), the “Percent Effect” value is given as 11.6%.

On to `O=C(c1cnns1)N1CCN(c2ccc(F)cc2Cl)CC1`, for which the “Percent Effect” value is on record as -2.521%.

On to `COc1ccc(Cl)cc1CS(=O)(=O)Cc1noc(C)n1`, for which the “Percent Effect” value was determined as 18.18%. Next, `CN(C)c1ncnc2c1CCN(C(=O)CN1CCCCC1)C2`: -9.788%; `Cn1cnnc1S(=O)(=O)C1CCN(S(=O)(=O)c2c(Cl)cccc2Cl)CC1`: -14.3%; `COc1cc(CCC(=O)N2CCC(c3cncc(C)n3)CC2)on1`: 141.8%. Regarding `CC(=O)NC(=O)C1(CCCc2ccncc2)CCN1` (centres undefined), the “Percent Effect” value is given as 96.13%. Then `Cc1ccc(NC(=O)C2CCCN2C(=O)C2CC2)nc1` (centres undefined), with 4.832%; and `CC(NC(=O)NCCCOc1ccccc1F)c1nncn1C` (centres undefined), with 6.488%; and `CC(=O)NC1CCCN(C(=O)Nc2cnc3c(cnn3C(C)C)c2)C1` (centres undefined), with -1.693%. Next, `Cc1nc(CN2CCO[C@@H]3CN(C(=O)NC(C)C)CC[C@@H]3C2)cs1.O=C(O)C(F)(F)F`: -13.31%; `Cc1nc2cc(=O)[nH]n2c(C)c1CC(=O)Nc1cnn(C)c1`: -2.134%; `CNC(=O)Cc1noc(-c2cc3c(s2)CCC(C)(C)C3)n1`: -4.639%.

`CCc1nc(CN2CCCN(C(=O)c3ccco3)CC2)cs1`: the “Percent Effect” value came to 109.2%. Next, `COc1ccc(NC(=O)CN2CCS(=O)(=O)CC2)cn1`: -4.778%; `COC(=O)c1cccc(CNC(=O)NCCC(F)(F)F)c1`: -12.97%. For `CCNC(=O)[C@@H]1C[C@@H](N)CN1Cc1ccc(Sc2ccc(C)cc2)o1`, the “Percent Effect” value turned out to be 5.501%. For `CC(C)c1nnc2n1CCN(C(=O)c1ccc(CN(C)C)cc1)C2`, the “Percent Effect” value came to -8.921%.

Turning to `COc1ccccc1C(C)N1CCN(S(C)(=O)=O)CC1` (centres undefined), the “Percent Effect” value is -21.28%. Then `O=C(NCCCn1cnnc1)C1CCCN(C2CCCC2)C1` (centres undefined), with 8.155%; and `O=C1CC(NS(=O)(=O)c2ccc(Cl)cc2)CN1` (centres undefined), with 124.5%; and `Cc1nc(C2CCNCC2)cc(N(C)CCc2cn[nH]c2)n1`, with -7.954%.

As for `CCSc1ncc(CN2CCN(c3ncc(C)c(N)n3)CC2)cn1`, the “Percent Effect” value is given as -0.8762%. Next, `CN(C)C(=O)c1n[nH]c2c1CN(CC1CCCCC1)C2.O=C(O)C(F)(F)F.O=C(O)C(F)(F)F`: 93.81%; `CN1C(=O)CC(C(=O)O)C12CCN(Cc1cc(Cl)ccc1F)CC2` (centres undefined): -0.96%; `CS(=O)(=O)N1CCCC(Cc2cncc(Br)c2)CC1` (centres undefined): 127%.

As to `Cc1ccc(CC(=O)N(C)CC2(O)CCN(c3ccccn3)C2)s1` (centres undefined), the “Percent Effect” value is reported as -7.019%. As to `COc1cc(C2C3=C(COC3=O)Nc3[nH]nc(C)c32)cc2c1OCO2` (centres undefined), the “Percent Effect” value was -6.627%.

As to `CC(C)CN1CCc2[nH]cnc2C12CCN(C(=O)c1cccnc1)CC2`, the “Percent Effect” value is recorded as 1.531%. Then `Cn1nc(C#N)c2c1CN(C(=O)c1nc[nH]n1)CCC2`, with -49.74%; and `Cc1n[nH]c(C)c1CCC(=O)NCC1COc2ccccc2C1` (centres undefined), with -6.3%.

Turning to `CCOCc1nc(-c2ccc(F)cc2Cl)n(C)n1`, the “Percent Effect” value came out at 104.7%. Next, `CS(=O)(=O)NCC1CCN(Cc2cc3ccccc3[nH]c2=O)C1` (centres undefined): 5.413%. Next, `Cc1noc(C)c1CC(=O)OCC(=O)N1CCc2sccc2C1`: 3.916%; `CC1=Nc2c(c(O)nn2C(C)C)C(c2cnn(C)c2)S1` (centres undefined): 103.6%. As for `COc1cc(CN2CC[C@@]3(CCCO3)[C@@H](O)C2)ccc1F`, the “Percent Effect” value is given as -7.237%. Then `Cc1nc(C(=O)NCCS(=O)(=O)N2CCCC2)cs1`, with 99.98%; and `CC1CCCN(CCNC(=O)c2cncnc2C(C)C)C1` (centres undefined), with 11.51%; and `Cn1ccc(NC2CCN(C3CC3)C2=O)n1` (centres undefined), with -4.974%. Then `COC(=O)C(c1cc(F)ccc1F)N(C)C(=O)c1ccnc(C)n1` (centres undefined), with 4.378%; and `Cc1nn(C)c2c(N(C)Cc3cccs3)nc(C3CC3)nc12`, with 84.71%; and `Cc1noc(C)c1CNCC1Cn2nncc2CO1.O=C(O)C(F)(F)F` (centres undefined), with 106%. As for `Cc1occc1C(=O)N1CC(C(=O)N2CCOCC2)C2(CCOCC2)C1` (centres undefined), the “Percent Effect” value is -11.45%. For `COc1ncccc1C(=O)N1CCCC1c1c(C)n[nH]c1C` (centres undefined), the “Percent Effect” value is given as -9.272%.

With `CC(C(=O)NCc1ccc(N2CCCCCC2)nc1)n1cncn1` (centres undefined), the “Percent Effect” value worked out at 118.8%. Next, `COCCNC(=O)NC(c1ccccc1)c1ccccc1OC` (centres undefined): 3.321%; `O=C1CCNC(=O)N1CC(=O)N1CCC1c1ccc(F)cc1` (centres undefined): 13.18%; `Nc1nc(CCNc2ncnc3c2CCN(C(=O)C2CC2)C3)cs1`: -7.691%. Then `Cc1cc(F)ccc1NCC(=O)NCC(F)(F)F`, with 8.632%; and `c1cncc(-c2nnc([C@H]3CCN(CC4CCCCC4)C3)o2)c1`, with 11.75%; and `CNC(=O)N1CC[C@@H]2CN(Cc3cccc(Cl)c3)S(=O)(=O)[C@@H]2CC1`, with -6.007%.

Turning to `O=C(N1CCCC1)N1CCC(Nc2ccncn2)CC1`, the “Percent Effect” value worked out at 4.287%.

In the case of `CC(C)(C)c1noc(CCC(=O)N2CCNC(=O)C2)n1`, the “Percent Effect” value is on record as -18.81%.

As for `CC(C)(C)n1ncc(NCC(O)c2ccccc2C(F)(F)F)c(Cl)c1=O` (centres undefined), the “Percent Effect” value was 100.7%. For `C/C=C(\C)CN1C[C@H](c2cccc(OC)c2)[C@@H](N)C1`, the “Percent Effect” value is 1.044%.

Consider `COCc1n[nH]/c(=N\C(=O)c2c3c(nc4onc(C)c24)CCC3)s1`, for which the “Percent Effect” value is recorded as 76.74%. Then `CCCN(Cc1cnn(C)c1)S(=O)(=O)c1ccc(F)c(C#N)c1`, with 88.2%. Turning to `COc1ccc(C(=O)N2CCCCC2c2nc(C)cs2)nn1` (centres undefined), the “Percent Effect” value is on record as -5.655%.

Take `CC(C)[C@@H]1CN(Cc2ccccc2C#N)C[C@H]1NC(=O)N(C)C`: the “Percent Effect” value was 4.058%. Then `CS(=O)(=O)c1cccc2c1CCCN2C(=O)Cc1cccc(F)c1`, with 14.6%. On to `COc1ccc(CNC(=O)NCCc2csc(C)n2)cn1`, for which the “Percent Effect” value was determined as 78.6%.

With `Cc1nc2cc(C(=O)N3C[C@@H](NS(C)(=O)=O)[C@H](C(C)C)C3)ccc2[nH]1`, the “Percent Effect” value was -4.009%. Then `CC(=O)N1CCC(c2cc3c(ncn3C)c(-c3cnn(C)c3)n2)CC1`, with -10.45%. Next, `O=C(NCCN1CCOC1=O)c1cnc(-c2cccnc2)nc1`: 103%; `O=C(CN1CCCCC1)Nc1ncc(Br)cc1Br`: 116.4%. As to `O=C(CNC(=O)C1CC1)NCCOc1cccc(Cl)c1Cl`, the “Percent Effect” value is recorded as 3.053%. Next, `Cc1ccc(CN2C[C@@H]3COC[C@@H](NS(C)(=O)=O)[C@@H]3C2)o1.O=C(O)C(F)(F)F`: -14.86%; `CC1(c2nccs2)CCN(C(=O)CC2CCOCC2)CC1`: 133.3%. Then `O=C(C1=CCCC1)N1C[C@H](Oc2cccnc2)[C@H]2OCCC[C@H]21`, with 9.91%; and `N#Cc1ccnc(N2CCN(CC(O)c3ccccc3)CC2)c1` (centres undefined), with -34.32%. For the compound `Cc1ccc(S(N)(=O)=O)cc1C(=O)N1CCc2c(ncnc2N(C)C)C1`, the “Percent Effect” value is reported as -11.64%. For the compound `CCn1ncc(CN2CCc3nc(-c4cccnc4)nc(O)c3C2)c1C`, the “Percent Effect” value is 89.32%. Then `COC1CCN(C(=O)NCC(N)=O)CC(=O)N(C)c2ccccc21` (centres undefined), with 98.17%.
